From the supplement of paper PMC7156485
± gives the standard deviation of the averaged measurements.

Experiments:
Settings in all cases: concentration: 10 µM; 24 h
[1] = tested on: HCC1569; assay: cell number relative to DMSO (% of DMSO); higher = more cells (less growth inhibition / toxicity)
Outline: (§1)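 In 384-well plates holding 800 HCC1569 or TDF cells per well in RPMI with 10% FBS, compounds were tested at 10 µM for 24 h at 37 °C in triplicate. Fixation used 3.7% formaldehyde. Staining used a rabbit anti-H1.0 antibody with an AlexaFluor 647 secondary, plus DAPI. Each value, H1.0 nuclear intensity or cell number, is a median of replicates shown as percent of the plate control, and HCC1569 values were smoothed for positional effects.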

[2] = tested on: TDF; assay: as above
Outline: as §1

[3] = tested on: TDF; assay: H1.0 immunofluorescence intensity relative to DMSO (% of DMSO); higher = stronger H1.0 induction, active = 120 or more
Outline: as §1

[4] = tested on: HCC1569; assay: H1.0 immunofluorescence intensity relative to DMSO (% of DMSO); higher = stronger H1.0 induction, active = 140 or more
Outline: as §1

[5] = tested on: HCC1569; assay: H1.0 immunofluorescence intensity relative to DMSO (% of DMSO); higher = stronger H1.0 induction
Outline: as §1

[6] = tested on: TDF; assay: as above
Outline: as §1
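For H1.0 immunofluorescence intensity relative to DMSO in this document: TDF is a line of transformed human dermal fibroblasts of mesenchymal origin.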
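For cell number relative to DMSO in this document: TDF denotes transformed human dermal fibroblasts of mesenchymal origin.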

SMILES | cell number [1] | cell number [2] | H1.0 immunofluorescence intensity [3] | H1.0 immunofluorescence intensity [4] | H1.0 immunofluorescence intensity [5] | H1.0 immunofluorescence intensity [6]
COC(=O)C1=C(C)NC(C)=C(C(=O)OCCN(C)Cc2ccccc2)C1c1cccc([N+](=O)[O-])c1.Cl (stereo not drawn) [Nicardipine hydrochloride] | 96.7 | 103 | 99.2 (inactive) | 100 (inactive) |  | 
O=C(Nc1ccc(N2CCOCC2)c(S(=O)(=O)Nc2ccccc2Cl)c1)c1ccncc1 [Chk2 Inhibitor] | 98.5 | 110 | 87.3 (inactive) | 99.5 (inactive) |  | 
C[C@H](O)[C@H](O)[C@H]1CNc2[nH]c(N)nc(=O)c2N1.Cl.Cl | 103 | 97.2 | 92.5 (inactive) | 97 (inactive) |  | 
CC(C)NCC(O)c1cc(O)cc(O)c1.CC(C)NCC(O)c1cc(O)cc(O)c1.O=S(=O)(O)O (stereo not drawn) [Metaproterenol hemisulfate] | 102 | 106 | 92.1 (inactive) | 93.4 (inactive) |  | 
COCCOC(=O)C1=C(C)NC(C)=C(C(=O)OC(C)C)C1c1cccc([N+](=O)[O-])c1 (stereo not drawn) [Nimodipine] | 100 ± 2.9 | 106 ± 3.4 | 91.6 (inactive) | 104 (inactive) |  | 
COc1cc(OC)c(C=C2C(=O)Nc3ccccc32)c(OC)c1 | 63.1 | 11.2 | 145 (active) | 184 (active) |  | 
NC(=O)OCC(COC(N)=O)c1ccccc1 [Felbamate] | 111 ± 15 | 109 ± 1.2 | 97 (inactive) | 93.1 (inactive) |  | 
CC(=Cc1ccc(C(=O)O)cc1)c1ccc2c(c1)C(C)(C)CCC2(C)C | 100.2 ± 0.57 | 106 ± 2.4 | 89.4 (inactive) | 111 (inactive) |  | 
O=P(O)(O)C(Cl)(Cl)P(=O)(O)O [Clodronic acid] | 101 | 103 | 88.3 (inactive) | 102 (inactive) |  | 
CCCCCC=CCC(O)C=CC=CC=CC(O)CCCC(=O)O (stereo not drawn) [Leukotriene B4] | 105 | 98.8 | 93.3 (inactive) | 102 (inactive) |  | 
COc1ccc(C(=O)NCc2ccc(OCCN(C)C)cc2)cc1OC [Itopride] | 101 | 104 | 92 (inactive) | 118 (inactive) |  | 
Cc1nc(C(=O)N2CCC[C@H]2Cc2nnc(-c3ccccc3)o2)c(-c2ccccc2F)s1 | 96.3 | 113 | 97.5 (inactive) | 95.5 (inactive) |  | 
O=C(O)CCCCC1CCSS1 (racemic) | 104 |  |  |  |  | 
CCN(Cc1ccccc1)C(=O)Cn1c(=O)n(C)c2cnc(-c3ccccc3)nc21 | 75.1 | 17.6 | 156 (active) | 123 (inactive) |  | 
C[N+](C)(CCCCCC[N+](C)(C)CCCN1C(=O)c2cccc3cccc(c23)C1=O)CCCN1C(=O)c2cccc3cccc(c23)C1=O.[Br-].[Br-] | 100 | 101 | 97.2 (inactive) | 108 (inactive) |  | 
CCCCCCCCCCCCCC=CC(O)C(CO)NC(=O)CCCCC (stereo not drawn) [C6 Ceramide] | 100 | 59.7 | 151 (active) | 101 (inactive) |  | 
COC(=O)c1cc(OC)c2c(c1-c1c(CO)cc(OC)c3c1OCO3)OCO2 | 104 | 99.8 | 98.6 (inactive) | 109 (inactive) |  | 
COC1=C(OC)C(=O)c2ccccc2C1=O [2,3-Dimethoxy-1,4-naphthoquinone] | 74.6 | 36.2 | 114 (inactive) | 128 (inactive) |  | 
NC(=O)c1ccc(-c2nc(-c3ccc4c(c3)OCO4)c(-c3ccccn3)[nH]2)cc1 | 95.7 | 106 | 95.9 (inactive) | 136 (inactive) |  | 
CCc1cc(Cl)c(OC)c(C(=O)NCC2CCCN2CC)c1O.Cl (stereo not drawn) [S-(-)-Eticlopride hydrochloride] | 102 | 110 | 103 (inactive) | 97.8 (inactive) |  | 
O=C(c1cc2cc(O)ccc2[nH]1)c1cc2cc(O)ccc2[nH]1 [Flt-3 Inhibitor II] | 67.1 | 73 | 99.9 (inactive) | 195 (active) |  | 
CC(=O)N[C@@H](CS)C(N)=O | 109 | 93.6 |  |  | 103 (inactive) | 96.2 (inactive)
Cc1cc2c(OCC(CNC(C)(C)C)OC(=O)c3ccccc3)cccc2[nH]1 (stereo not drawn) [Bopindolol] | 98.1 | 89.5 | 99 (inactive) | 103 (inactive) |  | 
O=C(Nc1cc(C(=O)Nc2ccc(S(=O)(=O)[O-])cc2S(=O)(=O)[O-])cc(C(=O)Nc2ccc(S(=O)(=O)[O-])cc2S(=O)(=O)[O-])c1)Nc1cc(C(=O)Nc2ccc(S(=O)(=O)[O-])cc2S(=O)(=O)[O-])cc(C(=O)Nc2ccc(S(=O)(=O)[O-])cc2S(=O)(=O)[O-])c1.[Na+].[Na+].[Na+].[Na+].[Na+] [NF449 octasodium salt] | 97.4 | 92.8 | 89.6 (inactive) | 108 (inactive) |  | 
